This is part of a sample that, as a whole, favours compounds with a hit. Of some 83,000 tested, about 20% had one in any assay.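 Plates (96-well) were seeded with cells, treated with compound at one concentration, and incubated for 48 hours before percent growth was determined.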 A number with no mark means an inactive call. The source made the active and inactive calls. The calls were made as follows: active = growth percent below 10; inactive = the rest.

We go through 15 compounds from PubChem BioAssay (NCI).

The assay concerns HL-60(TB) leukemia. The assay is described as follows: NCI-60 one-dose screen, 48 h (100 = growth as untreated, 0 = no growth, -100 = all killed). The conditions noted are these: 10 µM unless noted.
With `O=C(Nc1ccc(Cl)cc1F)c1ccccc1O`, the growth was 19.9%.

For the compound `COc1ccc(C(=O)c2cc3c(N)c(C(=O)Nc4cccc(Cl)c4C)sc3nc2C)cc1`, the growth is -60.6% (active).

In the case of `COc1ccc(Cn2c(Br)c3c(c2Br)-c2nc(NC(=O)c4ccc(OC)cc4)sc2CC3)cc1`, the growth is 75.9%.

As to `C=C(CBr)[C@@H]1CC[C@]2(COC(C)=O)CC[C@]3(C)[C@H](CC[C@@H]4[C@@]5(C)CCCNC(C)(C)[C@@H]5CC[C@]43C)[C@@H]12`, the growth was -8.09% (active).

Turning to `Clc1ccc(-n2cnc3c(Cl)ncnc32)cc1Cl`, the growth is 45.7%.

For `Cc1ccc2c(c1)/C(=N\N=C/c1cn(C(C)C)c3ccccc13)C(=O)N2`, the growth is -33.3% (active).

Consider `CCOC(=O)c1sc2ncc(-c3ccc(C)cc3)n2c1C`, for which the growth is 75.4%.

Consider `COc1ccc(C2=C(c3cn(C)c4ccccc34)C(=O)OC2)cc1OC`, for which the growth is 7.26% (active).

As to `Fc1ccc(-c2nn(-c3ccccc3)cc2-c2nc3ccccc3o2)cc1`, the growth was 77.3%.

`C/C(=N\NC(N)=S)c1nc2ccc(Cl)cc2[nH]1`: the growth was 29.5%.

Turning to `O=C1NCC(Nc2ccc(Br)cc2Cl)C(=O)N1` (stereo not given), the growth is 108%.

For the compound `COc1cc2cc(COc3nccc(-c4ccc(Cl)cc4)n3)c(=O)[nH]c2cc1OC`, the growth is 70.2%.

Regarding `Cc1ccsc1-c1ccc2c(c1)COC2(CCCN(C)C)c1ccc(F)cc1` (stereo not given), the growth was 23%.

Consider `Nc1c(C(=O)c2ccc(F)cc2)sc2nc3c(cc12)CCCC3`, for which the growth was 70.2%.

`Cc1cc(/C=C\c2ccc3ccccc3[n+]2C)c(O)c2ncccc12`: the growth was -22.4% (active).
